From PubChem BioAssay (NCI)
About 83,000 compounds went through this panel and 20% of them were active in at least one assay; those are over-represented in the sample as a whole.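 Method: cells in 96-well plates; compound added at one concentration; 48 h incubation; percent growth measured; values under 10 scored active.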 Values without a mark were called inactive. Active and inactive are the calls of the source.

The molecules below were run on SW-620 colon (assay: NCI-60 one-dose screen, 48 h (100 = growth as untreated, 0 = no growth, -100 = all killed)). Details: 10 µM unless noted.

Compared with `COc1ccc2[nH]c3nc4cnccc4cc3c2c1`, `COc1cc([C@H](C)c2ccc3ccccc3c2)cc(OC)c1OC` is lower in growth: 104% for the first, 28.5% for the second.

First: O=C(Nc1ccccc1)NS(=O)(=O)c1c[nH]c(=S)[nH]c1=O
Second: S=C(Nc1ccccc1)c1ccccn1
The growth of the first is higher: 105% for the first, 89.6% for the second.

First: NCCCn1c2c(c3cc(-c4ccn[nH]4)ccc3c1=O)C(=O)c1ccccc1-2
Second: Nc1c(C(=O)Nc2cccc3ccccc23)sc2nc3c(cc12)COCC3
The growth of the first is lower: 24.6% for the first, 24.9% for the second.

First: COc1cc(-c2csc(NC(=O)Nc3ccc(C(F)(F)F)cc3)n2)cc(OC)c1OC
Second: CCOC(=O)c1c(C)nc2c(c1N)/C(=C/c1ccc[nH]1)C(=O)N2Cc1ccc(C(F)(F)F)cc1
The growth of the first is lower: 14.8% for the first, 66% for the second.

First: OCCNc1nc(NCCO)nc(Nc2ccc(C3=NN(c4cc(Cl)cc(Cl)c4)C(c4ccc(C(F)(F)F)cc4)C3)cc2)n1 (centres undefined)
Second: O=CN1N=C(c2ccc(F)cc2)CC1c1cccc(Nc2ccnc3cc(C(F)(F)F)ccc23)c1 (centres undefined)
The growth of the first is lower: 60.1% for the first, 79.1% for the second.

Going from `Cc1cnc(-c2ccc(-c3ccc(NC(=O)Nc4c(F)cc(F)cc4F)cc3F)c3c2C(=O)NC3)[nH]1` to `O=C1Nc2ccc(Cl)cc2/C1=N/c1nc(-c2ccc(Cl)cc2)cs1`, the growth rises from 10.1% to 12.9%.

Going from `O=C(Nc1cccc(-c2cccc(F)c2)c1)C1CCN(Cc2cccc3cccnc23)CC1` to `Cc1cc2ccccc2c[n+]1CC(=O)c1ccc(-c2ccccc2)cc1`, the growth rises from 43.3% to 48.5%.

Going from `CC(=O)ON1CCCC(P(=O)(OCOC(=O)C(C)(C)C)OCOC(=O)C(C)(C)C)C1=O` (centres undefined) to `COC(=O)[C@]1(C)CCC[C@]2(C)[C@H]3C[C@H]4C(C(C)C)=C[C@]3(CC[C@H]21)[C@@H]1C(=O)N(CCC#N)C(=O)[C@@H]14`, the growth rises from 16.5% to 89.9%.

Compared with `Cc1cnc(SCc2ccc(Cl)cc2Cl)nc1Nc1ccc(Cl)c(Cl)c1`, `CC(=O)c1ccc(NC(=O)CSc2nnc(-c3cc(-c4ccc(Cl)cc4)nc4ccccc34)o2)cc1` is lower in growth: 102% for the first, 75.6% for the second.

First: O=C(O)c1cn(C2CC2)c2cc(N3CCN(Cc4nnc(Nc5ccccc5)o4)CC3)c(F)cc2c1=O
Second: COc1ccccc1N1CCN(CCCOc2ccc(C(=O)/C=C3/C(=O)Nc4ccccc43)cc2)CC1
The growth of the first is higher: 106% for the first, 70.6% for the second.

Going from `C#Cc1cccc(Nc2ncnc3ccc(NC(=O)c4ccccc4)cc23)c1` to `COC(=O)c1ccc(NC(=O)CSc2nc(-c3ccc(F)cc3)nc3ccccc23)cc1`, the growth falls from 100% to 79.6%.

First: Cc1cccc(C)c1NC(=O)CN(CC(C)C)CC(O)COc1ccccc1 (centres undefined)
Second: CCOC(=O)/C(=C/c1c(-c2ccccc2)[nH]c2ccccc12)C(=O)c1ccc(Cl)cc1
The growth of the first is higher: 93.6% for the first, 45.4% for the second.

Going from `Cc1cc(C)n(-c2nc(-c3cccs3)c(C#N)c(=O)[nH]2)n1` to `N#Cc1c(-c2ccc(F)cc2)c(C#N)c2c(C#N)c(N)nn2c1N`, the growth rises from 102% to 107%.

First: CN(C)C1=NCCN1
Second: COc1ccc2c(c1)/C(=C1\S/C(=N/c3nnc(C)s3)NC1=O)C(=O)N2Cc1ccc(Cl)cc1
The growth of the first is higher: 106% for the first, 49.3% for the second.

First: N#CCNc1ccc(C(=O)O)cc1
Second: C=C(C)[C@@H]1CC[C@]2(C(=O)O)CC[C@]3(C)[C@H](CC[C@@H]4[C@@]5(C)C[C@@H](CC#Cc6ccccc6C)C(=O)C(C)(C)[C@@H]5CC[C@]43C)[C@@H]12
The growth of the first is higher: 103% for the first, 25.7% for the second.

Going from `O=C(O)CCNC1CCCCC1` to `CC(=O)[C@@H]1CC[C@]2(C(=O)O)CC[C@]3(C)[C@H](CC[C@@H]4[C@@]5(C)Cc6c([nH]c7ccccc67)C(C)(C)[C@@H]5CC[C@]43C)[C@@H]12`, the growth falls from 101% to 54.5%.

Going from `N#CC1(C#N)C2=C(CCCC2)NC(c2c(F)cccc2Cl)C1(C#N)C#N` (centres undefined) to `COCCOCCOCc1n(Cc2ccc3ccccc3c2)c2ccccc2[n+]1Cc1ccc2ccccc2c1`, the growth falls from 48.8% to 18.9%.

`COc1ccc2c(c1)C1(C(=O)N2)C(C#N)=C(c2ccccc2)Nc2c1c(-c1ccccc1)nn2-c1ccccc1` (centres undefined) was tested, and the growth was 8.54% (active).
In the case of `Cc1ccc(C(=O)/C(=C/c2ccc([N+](=O)[O-])cc2)S(=O)Cc2ccccc2)cc1` (centres undefined), the growth was 2.41% (active).
`COc1cc(/C=C/C(=O)/C=C/c2cc3ccc(Cl)cc3n(Cc3ccccc3)c2=O)ccc1O` was tested, and the growth was 3.39% (active).

What follows are molecules tested on MCF7 breast in the same assay as above. Details: 10 µM unless noted.

Compared with `COc1ccc2[nH]c3nc4cnccc4cc3c2c1`, `COc1cc([C@H](C)c2ccc3ccccc3c2)cc(OC)c1OC` is lower in growth: 82% for the first, 14.8% for the second.

First: O=C(Nc1ccccc1)NS(=O)(=O)c1c[nH]c(=S)[nH]c1=O
Second: S=C(Nc1ccccc1)c1ccccn1
The growth of the first is higher: 100% for the first, 77.5% for the second.

Compared with `NCCCn1c2c(c3cc(-c4ccn[nH]4)ccc3c1=O)C(=O)c1ccccc1-2`, `Nc1c(C(=O)Nc2cccc3ccccc23)sc2nc3c(cc12)COCC3` is higher in growth: 13% for the first, 18.7% for the second.

Going from `COc1ccc2c(c1)C1(C(=O)N2)C(C#N)=C(c2ccccc2)Nc2c1c(-c1ccccc1)nn2-c1ccccc1` (centres undefined) to `Cc1cc2ccccc2c[n+]1CC(=O)c1ccc(-c2ccccc2)cc1`, the growth rises from 18.1% to 29.3%.

Going from `OCCNc1nc(NCCO)nc(Nc2ccc(C3=NN(c4cc(Cl)cc(Cl)c4)C(c4ccc(C(F)(F)F)cc4)C3)cc2)n1` (centres undefined) to `O=CN1N=C(c2ccc(F)cc2)CC1c1cccc(Nc2ccnc3cc(C(F)(F)F)ccc23)c1` (centres undefined), the growth rises from 10.7% to 25.3%.

Going from `Cc1cnc(-c2ccc(-c3ccc(NC(=O)Nc4c(F)cc(F)cc4F)cc3F)c3c2C(=O)NC3)[nH]1` to `COC(=O)c1ccc(NC(=O)CSc2nc(-c3ccc(F)cc3)nc3ccccc23)cc1`, the growth rises from 22.1% to 61.1%.

Compared with `O=C(Nc1cccc(-c2cccc(F)c2)c1)C1CCN(Cc2cccc3cccnc23)CC1`, `C#Cc1cccc(Nc2ncnc3ccc(NC(=O)c4ccccc4)cc23)c1` is higher in growth: 19.9% for the first, 72.1% for the second.

Compared with `Cc1cnc(SCc2ccc(Cl)cc2Cl)nc1Nc1ccc(Cl)c(Cl)c1`, `CC(=O)c1ccc(NC(=O)CSc2nnc(-c3cc(-c4ccc(Cl)cc4)nc4ccccc34)o2)cc1` is lower in growth: 85.4% for the first, 55.8% for the second.

Compared with `O=C(O)c1cn(C2CC2)c2cc(N3CCN(Cc4nnc(Nc5ccccc5)o4)CC3)c(F)cc2c1=O`, `COc1ccccc1N1CCN(CCCOc2ccc(C(=O)/C=C3/C(=O)Nc4ccccc43)cc2)CC1` is lower in growth: 97.7% for the first, 49.7% for the second.

Compared with `CCOC(=O)c1c(C)nc2c(c1N)/C(=C/c1ccc[nH]1)C(=O)N2Cc1ccc(C(F)(F)F)cc1`, `COc1ccc2c(c1)/C(=C1\S/C(=N/c3nnc(C)s3)NC1=O)C(=O)N2Cc1ccc(Cl)cc1` is higher in growth: 45.1% for the first, 45.8% for the second.

First: Cc1cccc(C)c1NC(=O)CN(CC(C)C)CC(O)COc1ccccc1 (centres undefined)
Second: CCOC(=O)/C(=C/c1c(-c2ccccc2)[nH]c2ccccc12)C(=O)c1ccc(Cl)cc1
The growth of the first is higher: 83.3% for the first, 28.4% for the second.

First: COc1cc(/C=C/C(=O)/C=C/c2cc3ccc(Cl)cc3n(Cc3ccccc3)c2=O)ccc1O
Second: N#CCNc1ccc(C(=O)O)cc1
The growth of the first is lower: 26.2% for the first, 98.9% for the second.

Going from `Cc1cc(C)n(-c2nc(-c3cccs3)c(C#N)c(=O)[nH]2)n1` to `N#Cc1c(-c2ccc(F)cc2)c(C#N)c2c(C#N)c(N)nn2c1N`, the growth rises from 89.8% to 96.7%.

Compared with `CN(C)C1=NCCN1`, `CC(=O)[C@@H]1CC[C@]2(C(=O)O)CC[C@]3(C)[C@H](CC[C@@H]4[C@@]5(C)Cc6c([nH]c7ccccc67)C(C)(C)[C@@H]5CC[C@]43C)[C@@H]12` is lower in growth: 97.2% for the first, 38.6% for the second.

Going from `O=C(O)CCNC1CCCCC1` to `COC(=O)[C@]1(C)CCC[C@]2(C)[C@H]3C[C@H]4C(C(C)C)=C[C@]3(CC[C@H]21)[C@@H]1C(=O)N(CCC#N)C(=O)[C@@H]14`, the growth falls from 87.5% to 72.2%.

Compared with `N#CC1(C#N)C2=C(CCCC2)NC(c2c(F)cccc2Cl)C1(C#N)C#N` (centres undefined), `C=C(C)[C@@H]1CC[C@]2(C(=O)O)CC[C@]3(C)[C@H](CC[C@@H]4[C@@]5(C)C[C@@H](CC#Cc6ccccc6C)C(=O)C(C)(C)[C@@H]5CC[C@]43C)[C@@H]12` is lower in growth: 21.1% for the first, 15.3% for the second.

For `COc1cc(-c2csc(NC(=O)Nc3ccc(C(F)(F)F)cc3)n2)cc(OC)c1OC`, the growth was 0.456% (active).
`Cc1ccc(C(=O)/C(=C/c2ccc([N+](=O)[O-])cc2)S(=O)Cc2ccccc2)cc1` (centres undefined) was tested, and the growth was 1.83% (active).
`CC(=O)ON1CCCC(P(=O)(OCOC(=O)C(C)(C)C)OCOC(=O)C(C)(C)C)C1=O` (centres undefined) was tested, and the growth was -1.76% (active).
For `O=C1Nc2ccc(Cl)cc2/C1=N/c1nc(-c2ccc(Cl)cc2)cs1`, the growth was 5.81% (active).
`COCCOCCOCc1n(Cc2ccc3ccccc3c2)c2ccccc2[n+]1Cc1ccc2ccccc2c1` was tested, and the growth was 7.6% (active).
